This is a sample that favours compounds with a hit; in the whole collection about 4% have one here.
FBA Mtb inh: Mtb fructose-bisphosphate aldolase inhibition; P9WQA3; purified M. tuberculosis FBA, fluorescence read-out; inhibition, % at 1 µM; actives 2.3% (n = 360,000);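 note: 0% = vehicle and 100% = reference inhibitor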
GDH-TPI counter-1: inhibits GDH-TPI coupling enzymes, artifact for Mtb FBA screen. actives 1.2% (n = 360,000). inhibition, % at 4.8 µM. GDH-TPI coupled enzyme counterscreen, NADH absorbance. AID 588335; in the data active = inhibition above about 30%;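 note: 0% = DMSO wells and 100% = wells lacking the enzyme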
Rv3671c protease: inhibits the M. tuberculosis serine protease Rv3671c. actives 0.048% (n = 320,000). inhibition, % at 5.96 µM; in the data active = inhibition above about 38%;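 note: extracellular domain of Rv3671c used as enzyme; 0% = enzyme with DMSO and 100% = no enzyme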
Target sequence (P9WHR9 whole entry, looked up, the tested form may be a part): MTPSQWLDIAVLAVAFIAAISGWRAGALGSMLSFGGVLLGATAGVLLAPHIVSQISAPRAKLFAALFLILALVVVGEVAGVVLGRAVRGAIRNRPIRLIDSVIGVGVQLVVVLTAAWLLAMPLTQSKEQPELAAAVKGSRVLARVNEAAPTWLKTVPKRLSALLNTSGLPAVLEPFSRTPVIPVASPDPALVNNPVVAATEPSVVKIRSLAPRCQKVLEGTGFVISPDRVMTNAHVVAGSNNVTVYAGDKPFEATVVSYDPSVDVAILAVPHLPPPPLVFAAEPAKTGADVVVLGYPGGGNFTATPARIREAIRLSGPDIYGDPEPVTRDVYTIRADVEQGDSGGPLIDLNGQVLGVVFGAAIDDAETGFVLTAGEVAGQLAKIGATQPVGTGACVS
Mtb UGM inh: Mtb UDP-galactopyranose mutase inhibition | actives 0.06% (n = 320,000) | inhibition, % at 10 µM | purified UGM, fluorescence polarization probe displacement | P9WIQ1 | AID 504406; in the data active = inhibition above about 10%, passing the limit was not always enough
RecA splice inh: inhibitors of M. tuberculosis RecA intein splicing; actives 0.75% (n = 290,000); inhibition, % (no concentration beside the values); cell-free RecA intein splicing, fluorescence; P9WHJ3; in the data active = inhibition above about 30%;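 note: 0% = vehicle wells and 100% = reference inhibitor control wells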
Mtb bLac sens: beta-lactam sensitization of Mtb H37Rv. M. tuberculosis H37Rv growth with meropenem, percent inhibition. AID 434955. actives 0.27% (n = 330,000). inhibition, % at 25 µM; call rule not given here;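 note: growth measured after seven days incubation then overnight dye step; 0% = bacteria only wells and 100% = bacteria with antibiotic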
Mtb FBA inh conf: confirmation of M. tuberculosis fructose-bisphosphate aldolase inhibitors; actives 78% (n = 5,600); inhibition, % at 1 µM; AID 651616; purified M. tuberculosis FBA, fluorescence read-out; shares compounds with FBA Mtb inh;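 note: 0% = vehicle wells and 100% = reference inhibitor wells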
GDH-TPI counter-2: counter-screen for M. tuberculosis FBA inhibitors: GDH-TPI coupled enzyme inhibition; AID 652141; shares compounds with FBA Mtb inh; actives 81% (n = 5,600); inhibition, % at 1 µM; GDH-TPI coupled enzyme counterscreen, fluorescence; in the data active = inhibition above about 10%
GDH-TPI DR: GDH-TPI dose response counter-screen for Mtb FBA; shares compounds with FBA Mtb inh; GDH-TPI coupled enzyme assay, fluorescence, artifact counterscreen; IC50, µM; actives 79% (n = 170); AID 652145; call rule not given here
Starred values were filed as active, the others as inactive; x = no result shown; + = active, no number. Cut-off read from the data, not from the text of the source, unless noted: active = inhibition above about 27%; inactive = the rest.

SMILES	FBA Mtb inh	GDH-TPI counter-1	Rv3671c protease	Mtb UGM inh	RecA splice inh	Mtb bLac sens	Mtb FBA inh conf	GDH-TPI counter-2	others
Cc1cccn2c(=O)c3cc(C(=O)N4CCN(C(=O)c5ccco5)CC4)n(C)c3nc12	81.5*	25.8	-13.4	2.0	-16.0	1.8	+	+
CCOCCCNC(=S)Nc1ccc2nc(N3CCCC3)cc(C)c2c1	17.1	8.7	-1.0	-1.5	-2.0	-7.8	x	x
NC(=O)N/N=C/c1ccc(-c2cccc(C(F)(F)F)c2)o1	-4.5	6.4	4.7	-0.8	-0.5	19.3	x	x
CC1(Cc2ccc(OC(F)(F)F)cc2)C(=O)Nc2ccc(S(=O)(=O)NC3CCCCC3)cc21 (configuration not stated)	-3.9	7.1	x	x	x	x	x	x
CC(C)C[C@H](NC(=O)N1CCn2c1nc1ccccc12)C(=O)NCC1CCCO1 (some centres not stated)	2.4	-1.7	-1.4	-0.1	2.6	-0.6	x	x
O=C(Nc1ccc2c(c1)CCCN2C(=O)c1cccs1)c1c(F)cccc1Cl	98.8*	24.1	7.8	-2.0	7.1	79.8	+	199.5*
Cc1c(O)c2ccccc2n(-c2ccccc2)c1=O	47.3*	15.7	0.0	3.1	0.4	22.1	76.8*	54.1*
Cc1cc(=O)oc2cc(OCC(=O)N3CCC(C(=O)O)(c4ccccc4)CC3)ccc12	27.8*	12.8	8.8	-0.6	0.6	-5.9	18.8	26.1*
Cc1ccc(CNc2oc(-c3ccco3)nc2C#N)cc1	53.7*	15.9	-6.0	1.4	3.7	-0.7	3.2	3.6
Cc1ccc2nc(-c3ccc(NC(=S)NCC(C)(C)CN(C)C)cc3)sc2c1	76.8*	2.0	x	x	x	x	68.7*	53.0*
C[C@H]1CN([C@@H](C)CO)C(=O)c2cc(/C=C/c3ccccc3)cnc2O[C@H]1CN(C)C(=O)c1cccc(F)c1	64.4*	3.3	x	x	x	x	66.1*	57.9*
CCC1(C)Cc2ccccc2-c2nc3n(c(=O)c21)CC(C(=O)O)S3 (configuration not stated)	39.5*	1.9	-0.1	0.5	4.5	-17.7	-2.2	-1.4
CN(C)C(=O)CSc1nnc([C@H](Cc2ccccc2)NC(=O)OC(C)(C)C)o1	0.6	1.9	0.5	-0.1	1.3	-2.9	x	x
COc1ccc(CCn2c(-c3cc([N+](=O)[O-])cc([N+](=O)[O-])c3)nc3nc4ccccc4nc32)cc1OC	2.3	8.9	6.7	0.4	1.6	6.8	x	x
COc1ccc(C(=O)C2CCCN(C(=O)c3ccnn3C)C2)cc1OC (configuration not stated)	0.1	-1.7	3.5	-2.8	-0.1	-9.6	x	x
CCCNC(=O)C1(C)CCCN(C(=O)c2ccccc2OC(F)(F)F)C1 (configuration not stated)	0.9	-0.4	x	x	x	x	x	x
Cc1cc(OC(C)C(=O)NCC(O)c2ccccc2)c2c(C)cc(=O)oc2c1 (configuration not stated)	71.2*	11.1	0.0	1.5	-1.0	0.3	110.8*	98.3*
CNc1ccccc1C(=O)OCC(=O)N1CCc2ccccc2C1	63.1*	11.6	x	x	x	x	8.0	7.1
COCCNc1nc(NCc2cccc(OC)c2)c2sc(-c3ccccc3)cc2n1	3.6	1.3	x	x	x	x	x	x
O=C(Nc1ccc(Br)cc1)C1CCCN(C2=NS(=O)(=O)c3ccccc32)C1 (configuration not stated)	5.6	5.6	-6.6	-1.5	x	-2.9	x	x
COc1ccc(-c2cncc3nccn23)cc1OC	5.7	10.2	x	x	x	x	x	x
COC(=O)c1ccc(-c2nc3ccc(C)cc3o2)cc1	31.6*	10.1	0.9	-0.3	x	-13.4	147.2*	123.6*
COc1ccc(C2Nc3ccccc3C(=O)N2c2ccc(C)cc2)cc1COc1ccccn1 (configuration not stated)	34.1*	11.5	-15.6	1.4	-1.5	-1.0	+	+
COc1cc2c(c(OC)c1OC)C(c1ccc(C)cc1)CC(=O)O2 (configuration not stated)	-1.1	7.3	x	x	x	x	x	x

Source: PubChem
